Compound activity from PubChem.
In the library only some 1.7% were active in any assay of this set; here they are far more common.
aDG glyco up: activators of alpha-DG glycosylation, primary screen, uHTS, Pro5-aDG cells, AlphaScreen. alpha-DG glycosylation AlphaScreen (IIH6); 0% Pro5, 100% B10-LARGE cell signal. activation, % at 10 µM. hit rate 0.22% among 360,000. AID 624168, 2012;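 active = activation of at least 8% versus controls, or a plate z-score of at least 8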;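 also: Pro5 are CHO cells carrying HIG-tagged alpha-DG that lacks glycosylation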
ARNT TACC3 PPI: disruptors of ARNT/TACC3 protein interaction, primary screen, biochemical, AlphaScreen, single concentration; Transforming acidic coiled-coil-containing protein 3 (Homo sapiens), Q9Y6A5; AlphaScreen His-ARNT PAS-B/GST-TACC3 binding, luminescence; TACC3 fragment carries E629A point mutation; inhibition, % at 9.99 µM; hit rate 0.66% among 390,000; AID 623870, 2012;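 active = mean inhibition of replicates at least 50% and at least half of replicates each reaching 50%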;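 also: 0% = complete ARNT plus TACC3 wells and 100% = ARNT alone without TACC3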
N-glyco inh: increase of ERlucT glycosylation luciferase signal, primary screen, N-linked glycosylation inhibitor project, D54 ERlucT cells, luminescence, set 2; D54 ERlucT glycosylation luciferase reporter, 24 h; percent of 100 nM tunicamycin response; reporter increase, % at 12.5 µM; hit rate 0.23% among 360,000;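 active = mean luciferase reporter signal, scaled so untreated is 0 and the glycosylation-blocking control 100, at or above a set limit in every replicate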;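 also: luciferase carries N-glycosylation sites so blocking glycosylation raises the light; 0% = median of neutral control wells and 100% = median of 100 nM tunicamycin wells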
Cardio protect: cardioprotection against H2O2-induced cell death, primary screen, uHTS, H9c2 cells, ATPLite luminescence. H9c2 cardiomyocytes, H2O2 injury protection, 2 h. protection from H2O2 cell death, % at 20 µM. hit rate 0.63% among 360,000;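 active = compounds giving at least 50% protection of heart cells from peroxide-induced death in the single-dose screen, raw or plate-pattern-corrected value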;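 also: 0% = DMSO wells with peroxide and 100% = DMSO wells without peroxide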
Vif imaging: HIV Vif self-association inhibitors, primary screen, imaging, HEK293T, single point; hit rate 0.35% among 340,000; HEK293T cells, Vif self-association by quenched fluorescence, 24 h; inhibition, % at 7.49 µM; AID 602346, 2012; in the data active = inhibition above about 50%, passing the limit was not always enough
An asterisk follows results filed as active; i = inactive; · = not tested or not shown.

SMILES	aDG glyco up	ARNT TACC3 PPI	N-glyco inh	Cardio protect	Vif imaging
Cc1nn(C)cc1NC(=O)C[C@@H]1CC[C@H]2[C@H](COc3ccc(NC(=O)c4cccc(F)c4)cc3C(=O)N2C)O1	·	1	·	·	·
O=C1CCCC2=C1C(c1ccco1)Nc1ccc(C(=O)c3ccccc3)cc1N2 (stereo not given)	1	·	17	-1	-8
O=C(C[C@@H]1C[C@@H]2c3cc(NC(=O)NC4CCCC4)ccc3O[C@@H]2[C@H](CO)O1)NCCN1CCCCC1	·	2	·	·	·
CCCCCc1ccc(-c2cn(Cc3ccc(C)cc3)nn2)cc1	0	-6	-2	-3	-6
COC(=O)c1ccc(-c2n[nH]c(=O)c3ccccc23)cc1	0	-6	-2	1	-11
CSc1nc(C)cc(OCC(=O)N/N=C/c2ccccc2O)n1	0	49*	18	48	7
Cc1cc(C)nc(SCC(=O)c2ccc(O)c(O)c2)n1	0	28	-2	18	·
CCCCn1c(O)c(N=Nc2ccccc2O)c2ccccc21	0	1	2	-10	145*
COc1ccc(S(=O)(=O)N(C)C[C@@H]2OCCCC[C@@H](C)Oc3ccc(NC(=O)Nc4ccc5c(c4)OCO5)cc3C(=O)N([C@@H](C)CO)C[C@@H]2C)cc1	·	-7	·	·	·
CS(=O)(=O)c1ccc(Sc2nc3ccccc3s2)c([N+](=O)[O-])c1	0	-1	40*	-8	-6
COc1ccc(CC(=O)OCC(=O)NCc2ccc(Cl)cc2)cc1	0	·	1	1	80*
CCOc1ccc(/C=C/C(=O)c2cc(Br)ccc(=O)c2O)cc1	0	15	3	53*	7
O=S(=O)(N[C@H]1CC[C@H](CCn2cc(-c3ccccc3F)nn2)O[C@@H]1CO)c1ccc(Cl)cc1	·	-1	·	·	·
NC(=O)c1ccc2c(=O)n3c(-c4cc(Cl)c(N)c(Cl)c4)csc3nc2c1	0	3	29*	23	-1
Cc1ccc(S(=O)(=O)Nc2ccc3c(c2)C(=O)N([C@H](C)CO)C[C@H](C)[C@H](CN(C)C(=O)CCC(F)(F)F)OCCCC[C@H](C)O3)cc1	·	24	·	·	·
CC1(C)S[C@@H]2[C@H](NC(=O)Cc3ccccc3)C(=O)N2[C@H]1C(=O)O	0	-8	-1	12	-3
CCC(C)NC(=O)c1ccc2nc(-c3ccc(OC)c(OC)c3)c(-c3ccc(OC)c(OC)c3)nc2c1 (stereo not given)	0	-25	-5	71*	-22
CCCc1nc2ccccc2c(=O)n1/N=C/c1ccccc1O	0	57*	0	56*	3
Cc1c(C(=O)N/N=C/c2ccccn2)nnn1-c1nonc1N	0	43*	-1	18	13
Nc1nc(NC(=O)Cc2ccccc2)nn1-c1ccccc1	0	48*	1	-5	-2
CCN(CC)CCN1C(=O)c2cccc3cc(N)cc(c23)C1=O	0	-36	60*	13	25
O=C(NCCCn1ccnc1)c1cc(-c2cccs2)on1	-1	12	155*	-3	10
CN(C)CC#Cc1ccc([C@@H]2[C@@H](CO)N3CCCCN(C(=O)C4CCC4)C[C@H]23)cc1	·	-9	·	·	·
C[C@H]1CN([C@@H](C)CO)C(=O)c2cc(NS(=O)(=O)c3ccccc3)ccc2O[C@H]1CN(C)Cc1ccc(-c2ccccc2)cc1	·	3	·	·	·
CCCN1CCc2c(sc(NC(=O)c3ccc(S(=O)(=O)N4CCN(C(=O)OCC)CC4)cc3)c2C(N)=O)C1	12*	-5	-3	-3	i
SMILES	aDG glyco up	ARNT TACC3 PPI	N-glyco inh	Cardio protect	Vif imaging
Cc1cccn2c(=O)c3cc(C(=O)NCCN4CCOCC4)c(=N)n(CCc4ccccc4)c3nc12	1	32	31*	15	1
COc1ccc(OC)c(/C=C/c2ccc3cccc(O)c3n2)c1	0	·	23	61*	-2
Cc1ccc(NC(=O)c2nc[nH]c2C(=O)NCCCCCCNC(=O)c2[nH]cnc2C(=O)Nc2ccc(C)cc2)cc1	0	-3	2	81*	1
NC1(C(=O)O)CSSC1	0	-3	73*	-10	0
COCC(=O)N/N=C\c1ccc(OC/C=C/c2ccccc2)c(OC)c1	0	16	0	0	·
C[C@H]1CCCCO[C@@H](CN(C)C(=O)Nc2ccccc2)[C@@H](C)CN([C@@H](C)CO)C(=O)c2cc(NC(=O)Nc3ccc4c(c3)OCO4)ccc2O1	·	10	·	·	·
COc1ccc(C(=O)/C=C/Nc2cccc(C)n2)cc1OC	0	4	-5	1	60*
